Reference: the supplement of paper PMC11732987, “Enantioselective OTUD7B fragment discovery through chemoproteomics screening and high-throughput optimisation” (Communications Chemistry, 2025)

Assays:
Assay in all cases: log2 ratio of Biotin-Ahx-Ub-VS probe labelling (fragment/DMSO); higher = less target engagement (more negative = stronger competition), active = hit call of the paper (q ≤ 0.05, log2 ratio ≤ -1)
Conditions in all cases: compound concentration: 200 uM; treatment time: 3 h
[1] = biological target: T1, USP19 (UniProt O94966)
T1 sequence (whole entry): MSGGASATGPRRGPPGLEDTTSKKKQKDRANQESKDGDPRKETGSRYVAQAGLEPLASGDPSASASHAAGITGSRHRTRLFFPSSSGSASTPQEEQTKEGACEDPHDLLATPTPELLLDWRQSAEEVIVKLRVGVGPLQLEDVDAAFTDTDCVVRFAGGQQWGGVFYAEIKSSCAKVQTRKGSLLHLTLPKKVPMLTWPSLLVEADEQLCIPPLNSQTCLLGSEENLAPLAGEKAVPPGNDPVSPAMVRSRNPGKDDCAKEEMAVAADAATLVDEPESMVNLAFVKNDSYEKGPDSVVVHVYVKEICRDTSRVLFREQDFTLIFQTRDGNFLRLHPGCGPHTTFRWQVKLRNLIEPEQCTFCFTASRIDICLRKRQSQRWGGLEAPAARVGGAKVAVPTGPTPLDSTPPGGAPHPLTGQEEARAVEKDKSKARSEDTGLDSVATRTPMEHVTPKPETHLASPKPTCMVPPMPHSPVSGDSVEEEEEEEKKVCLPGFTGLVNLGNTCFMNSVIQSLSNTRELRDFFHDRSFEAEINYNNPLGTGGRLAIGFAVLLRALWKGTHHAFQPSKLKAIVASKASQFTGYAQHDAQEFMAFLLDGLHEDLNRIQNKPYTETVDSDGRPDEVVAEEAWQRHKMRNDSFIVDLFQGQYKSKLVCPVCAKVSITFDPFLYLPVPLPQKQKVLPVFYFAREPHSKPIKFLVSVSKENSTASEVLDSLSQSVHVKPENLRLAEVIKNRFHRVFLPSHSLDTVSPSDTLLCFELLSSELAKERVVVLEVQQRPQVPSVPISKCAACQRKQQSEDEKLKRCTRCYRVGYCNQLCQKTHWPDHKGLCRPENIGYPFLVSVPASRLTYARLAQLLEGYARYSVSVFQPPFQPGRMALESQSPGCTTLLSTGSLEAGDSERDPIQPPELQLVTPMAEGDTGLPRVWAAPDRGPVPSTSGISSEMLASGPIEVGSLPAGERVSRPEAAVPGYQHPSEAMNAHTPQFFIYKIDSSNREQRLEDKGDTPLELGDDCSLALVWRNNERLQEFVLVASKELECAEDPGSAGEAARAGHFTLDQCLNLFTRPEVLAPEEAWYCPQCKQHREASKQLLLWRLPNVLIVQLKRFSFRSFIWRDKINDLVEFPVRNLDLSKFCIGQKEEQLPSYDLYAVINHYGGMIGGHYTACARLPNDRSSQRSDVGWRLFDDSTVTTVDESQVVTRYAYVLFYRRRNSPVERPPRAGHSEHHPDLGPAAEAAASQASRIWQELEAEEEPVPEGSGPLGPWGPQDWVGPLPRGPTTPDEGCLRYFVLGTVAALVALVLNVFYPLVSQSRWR
In short: (§1)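 Values give the average log2 ratio of fragment to vehicle, assessed by unpaired t-test on global-median-normalised Spectronaut label-free quantities. Proteins needed ≥2 unique peptides. HEK293T lysate (495 µg per sample) was treated in triplicate with fragment at 200 µM or vehicle for 3 h and then with Biotin-Ahx-Ub-VS at 0.5 µM final for 1 h. Labelled DUBs were NeutrAvidin-enriched, digested and run by diaPASEF LC-MS/MS.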

[2] = biological target: T2, USP22 (UniProt Q9UPT9)
T2 sequence (whole entry): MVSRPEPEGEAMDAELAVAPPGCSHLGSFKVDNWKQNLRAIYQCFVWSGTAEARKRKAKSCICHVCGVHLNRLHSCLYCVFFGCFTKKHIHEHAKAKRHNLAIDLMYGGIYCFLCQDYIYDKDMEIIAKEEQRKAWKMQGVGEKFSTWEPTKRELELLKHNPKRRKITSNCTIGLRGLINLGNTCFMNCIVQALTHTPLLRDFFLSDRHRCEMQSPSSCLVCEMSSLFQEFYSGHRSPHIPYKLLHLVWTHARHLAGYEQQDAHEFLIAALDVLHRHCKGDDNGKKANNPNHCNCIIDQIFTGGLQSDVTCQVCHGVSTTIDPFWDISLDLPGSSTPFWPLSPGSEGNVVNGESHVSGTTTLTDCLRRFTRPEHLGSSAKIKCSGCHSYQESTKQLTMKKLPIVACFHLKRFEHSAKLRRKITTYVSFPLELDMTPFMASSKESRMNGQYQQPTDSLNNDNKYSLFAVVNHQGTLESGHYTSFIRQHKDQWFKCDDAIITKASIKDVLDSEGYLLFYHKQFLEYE
In short: as §1

[3] = biological target: USP24 (UniProt Q9UPU5)
In short: as §1

[4] = biological target: T3, USP25 (UniProt Q9UHP3)
T3 sequence (whole entry): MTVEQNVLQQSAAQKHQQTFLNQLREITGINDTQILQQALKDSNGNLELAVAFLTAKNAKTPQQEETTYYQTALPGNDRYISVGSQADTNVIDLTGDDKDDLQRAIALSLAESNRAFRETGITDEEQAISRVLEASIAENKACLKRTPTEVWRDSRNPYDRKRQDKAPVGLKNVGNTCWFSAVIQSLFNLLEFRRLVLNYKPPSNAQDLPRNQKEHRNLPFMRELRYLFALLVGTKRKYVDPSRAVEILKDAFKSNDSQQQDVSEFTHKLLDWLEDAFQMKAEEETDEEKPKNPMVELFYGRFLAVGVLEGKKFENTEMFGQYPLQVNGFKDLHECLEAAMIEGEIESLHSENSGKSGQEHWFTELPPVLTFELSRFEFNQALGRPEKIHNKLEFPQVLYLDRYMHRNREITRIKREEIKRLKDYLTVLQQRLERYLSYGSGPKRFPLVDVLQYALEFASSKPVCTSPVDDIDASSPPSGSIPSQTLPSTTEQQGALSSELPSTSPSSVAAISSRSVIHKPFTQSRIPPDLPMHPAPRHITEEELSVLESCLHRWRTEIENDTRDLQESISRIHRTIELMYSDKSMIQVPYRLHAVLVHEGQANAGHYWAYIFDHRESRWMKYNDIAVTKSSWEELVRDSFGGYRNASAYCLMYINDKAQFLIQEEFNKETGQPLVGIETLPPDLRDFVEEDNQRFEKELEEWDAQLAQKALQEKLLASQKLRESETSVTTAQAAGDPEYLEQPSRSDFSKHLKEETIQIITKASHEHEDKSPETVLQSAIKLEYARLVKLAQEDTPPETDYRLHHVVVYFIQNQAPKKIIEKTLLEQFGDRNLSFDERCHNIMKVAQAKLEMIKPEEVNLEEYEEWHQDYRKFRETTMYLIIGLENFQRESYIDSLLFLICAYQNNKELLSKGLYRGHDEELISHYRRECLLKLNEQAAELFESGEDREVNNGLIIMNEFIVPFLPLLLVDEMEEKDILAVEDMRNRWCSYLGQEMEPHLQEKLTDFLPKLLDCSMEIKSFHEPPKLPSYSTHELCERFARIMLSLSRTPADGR
In short: as §1

[5] = biological target: T4, USP28 (UniProt Q96RU2)
T4 sequence (whole entry): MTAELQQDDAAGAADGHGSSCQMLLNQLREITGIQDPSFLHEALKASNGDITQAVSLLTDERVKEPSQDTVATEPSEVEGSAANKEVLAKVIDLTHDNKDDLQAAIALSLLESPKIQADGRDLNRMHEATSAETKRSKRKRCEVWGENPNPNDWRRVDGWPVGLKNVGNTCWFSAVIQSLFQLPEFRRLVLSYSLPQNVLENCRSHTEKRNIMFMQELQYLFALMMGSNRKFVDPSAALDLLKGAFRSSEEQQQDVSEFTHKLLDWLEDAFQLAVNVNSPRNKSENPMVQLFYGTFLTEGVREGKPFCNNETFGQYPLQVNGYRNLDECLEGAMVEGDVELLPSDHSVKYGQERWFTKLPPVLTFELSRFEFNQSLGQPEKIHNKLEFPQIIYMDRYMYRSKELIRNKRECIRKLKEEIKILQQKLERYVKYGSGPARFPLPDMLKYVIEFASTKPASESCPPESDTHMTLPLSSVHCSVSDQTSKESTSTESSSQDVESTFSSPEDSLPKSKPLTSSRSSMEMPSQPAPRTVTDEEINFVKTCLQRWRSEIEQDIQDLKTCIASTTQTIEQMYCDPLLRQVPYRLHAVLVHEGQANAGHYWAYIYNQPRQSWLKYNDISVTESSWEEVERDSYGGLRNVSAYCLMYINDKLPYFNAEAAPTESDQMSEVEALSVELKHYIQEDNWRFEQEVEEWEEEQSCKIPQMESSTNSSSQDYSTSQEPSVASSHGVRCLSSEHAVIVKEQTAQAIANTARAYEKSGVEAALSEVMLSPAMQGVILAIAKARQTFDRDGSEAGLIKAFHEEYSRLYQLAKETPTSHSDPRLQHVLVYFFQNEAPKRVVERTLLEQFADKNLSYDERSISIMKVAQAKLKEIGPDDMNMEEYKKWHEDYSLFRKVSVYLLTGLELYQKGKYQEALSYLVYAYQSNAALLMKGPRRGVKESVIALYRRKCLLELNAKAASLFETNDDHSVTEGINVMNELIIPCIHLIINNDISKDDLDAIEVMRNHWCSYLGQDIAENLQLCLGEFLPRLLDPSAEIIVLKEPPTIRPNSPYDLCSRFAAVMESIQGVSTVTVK
In short: as §1

Measured: log2 ratio of Biotin-Ahx-Ub-VS probe labelling

Chain of USP24 (Q9UPU5 whole entry): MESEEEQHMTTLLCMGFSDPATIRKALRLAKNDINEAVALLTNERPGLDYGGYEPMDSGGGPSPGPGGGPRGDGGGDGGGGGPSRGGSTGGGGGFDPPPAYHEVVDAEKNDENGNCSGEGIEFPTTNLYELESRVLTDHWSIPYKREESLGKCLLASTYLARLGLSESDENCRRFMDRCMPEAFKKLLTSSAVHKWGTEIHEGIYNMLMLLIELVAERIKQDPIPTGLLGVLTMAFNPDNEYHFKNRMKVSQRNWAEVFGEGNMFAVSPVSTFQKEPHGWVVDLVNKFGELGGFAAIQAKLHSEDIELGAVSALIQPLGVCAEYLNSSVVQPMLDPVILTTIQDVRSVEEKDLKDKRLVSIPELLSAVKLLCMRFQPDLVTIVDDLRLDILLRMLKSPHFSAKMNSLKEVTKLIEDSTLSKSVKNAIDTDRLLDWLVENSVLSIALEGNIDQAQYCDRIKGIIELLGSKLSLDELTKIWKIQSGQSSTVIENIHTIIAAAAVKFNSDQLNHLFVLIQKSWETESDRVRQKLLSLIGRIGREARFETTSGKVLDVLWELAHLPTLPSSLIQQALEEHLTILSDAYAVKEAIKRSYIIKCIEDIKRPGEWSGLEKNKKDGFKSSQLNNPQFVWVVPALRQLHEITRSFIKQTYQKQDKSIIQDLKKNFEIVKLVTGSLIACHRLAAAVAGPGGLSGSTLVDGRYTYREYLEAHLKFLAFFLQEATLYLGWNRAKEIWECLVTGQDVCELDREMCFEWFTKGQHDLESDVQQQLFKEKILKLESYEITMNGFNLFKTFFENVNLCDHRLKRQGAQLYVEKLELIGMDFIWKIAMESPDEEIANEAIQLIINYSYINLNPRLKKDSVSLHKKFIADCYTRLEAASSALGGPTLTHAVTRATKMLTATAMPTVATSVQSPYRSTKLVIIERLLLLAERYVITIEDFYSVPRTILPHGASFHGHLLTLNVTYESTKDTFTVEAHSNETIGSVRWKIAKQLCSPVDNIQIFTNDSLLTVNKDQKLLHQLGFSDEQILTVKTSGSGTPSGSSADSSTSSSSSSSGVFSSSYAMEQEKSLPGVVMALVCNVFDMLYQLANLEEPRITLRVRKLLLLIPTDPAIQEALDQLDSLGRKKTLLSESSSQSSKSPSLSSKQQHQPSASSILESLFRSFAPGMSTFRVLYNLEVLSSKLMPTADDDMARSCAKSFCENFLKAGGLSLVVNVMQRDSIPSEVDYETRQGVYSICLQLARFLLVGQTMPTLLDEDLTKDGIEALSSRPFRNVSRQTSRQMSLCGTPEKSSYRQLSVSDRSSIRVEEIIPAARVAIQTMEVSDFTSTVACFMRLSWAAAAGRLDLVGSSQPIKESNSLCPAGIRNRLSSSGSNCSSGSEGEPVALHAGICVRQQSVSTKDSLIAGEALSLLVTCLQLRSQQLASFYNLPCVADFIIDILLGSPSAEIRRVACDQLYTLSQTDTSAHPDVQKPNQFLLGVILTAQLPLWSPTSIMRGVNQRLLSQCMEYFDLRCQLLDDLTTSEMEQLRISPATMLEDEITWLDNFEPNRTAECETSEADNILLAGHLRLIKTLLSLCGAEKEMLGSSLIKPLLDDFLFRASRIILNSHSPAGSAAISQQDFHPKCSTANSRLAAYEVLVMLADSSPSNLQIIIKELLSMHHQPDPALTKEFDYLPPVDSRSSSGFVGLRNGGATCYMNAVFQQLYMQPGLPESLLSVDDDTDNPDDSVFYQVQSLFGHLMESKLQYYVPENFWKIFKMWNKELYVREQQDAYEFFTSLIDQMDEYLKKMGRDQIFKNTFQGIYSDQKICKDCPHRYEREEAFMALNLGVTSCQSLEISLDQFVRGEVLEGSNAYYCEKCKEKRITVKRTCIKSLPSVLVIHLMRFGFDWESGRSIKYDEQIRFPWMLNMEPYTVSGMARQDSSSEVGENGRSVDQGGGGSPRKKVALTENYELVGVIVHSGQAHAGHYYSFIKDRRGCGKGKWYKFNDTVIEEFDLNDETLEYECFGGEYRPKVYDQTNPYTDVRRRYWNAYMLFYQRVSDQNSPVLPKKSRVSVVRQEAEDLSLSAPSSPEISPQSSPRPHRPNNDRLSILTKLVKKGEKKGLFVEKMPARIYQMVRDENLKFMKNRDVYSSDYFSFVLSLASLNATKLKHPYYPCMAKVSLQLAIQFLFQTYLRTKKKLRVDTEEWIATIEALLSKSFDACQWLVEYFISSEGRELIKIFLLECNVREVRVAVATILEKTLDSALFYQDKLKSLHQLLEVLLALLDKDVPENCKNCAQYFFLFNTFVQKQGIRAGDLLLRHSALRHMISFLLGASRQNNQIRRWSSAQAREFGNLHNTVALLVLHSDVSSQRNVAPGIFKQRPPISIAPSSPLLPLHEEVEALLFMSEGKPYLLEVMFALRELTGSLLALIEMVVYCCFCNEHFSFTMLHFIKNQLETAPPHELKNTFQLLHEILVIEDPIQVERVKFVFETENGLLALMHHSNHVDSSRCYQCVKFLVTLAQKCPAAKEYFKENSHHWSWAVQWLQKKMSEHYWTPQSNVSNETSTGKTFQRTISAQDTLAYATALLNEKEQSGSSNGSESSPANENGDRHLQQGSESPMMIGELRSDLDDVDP

Cc1nc(CN2CCN(C(=O)CCl)CC2)cs1
inactive: [1] -0.347 | [2] -0.169 | [3] -0.513 | [4] -0.212 | [5] -0.543
